Pf growth 48h = P. falciparum growth inhibition at 48 hours (one generation). P. falciparum luciferase growth in erythrocytes, 48 h. Potency, µM (highest dose often 28.7 µM), inactives show top-dose activity change, negative = inhibition, actives largely listed as inhibitors. actives 5.9% (n = 310,000). AID 504832; further: potency means the concentration at half of the fitted maximal effect; on the % scale 0 is the no-effect control and ±100 the full control effect
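Firefly luciferase activity from engineered P. falciparum reports growth; inhibitors lower the luminescent signal. Cultures contained 2% hematocrit erythrocytes at 0.1% final parasitemia.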
CHX counter = affects cycloheximide protein synthesis inhibition readout, counter-screen; cell reporter, cycloheximide protein synthesis inhibition counterscreen; max response, %; actives 12% (n = 300,000); in the data active means max response mostly above about 13%, no sharp cut-off; inactive means mostly below about 14%; further: read at 38.3 µM for the half of the compounds with a filed dose; 0% is about no effect
Pf growth 96h = P. falciparum growth inhibition at 96 hour, primary screen for plastid delayed-death inhibitors; P. falciparum luciferase reporter growth, 96 h; actives 6.9% (n = 320,000); Potency, µM (top dose mostly 28.7 µM), for the others: top-dose activity change, negative = inhibition, actives largely listed as inhibitors; further: potency means the concentration at half of the fitted maximal effect; on the % scale 0 is the no-effect control and ±100 the full control effect
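Parasite growth measured via integrated firefly luciferase reporter in P. falciparum. Infected erythrocytes at 2% hematocrit, 0.05% parasitemia final were treated 96 hours at 37 C under 5% CO2, and luminescence was read.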
MARV entry inh = inhibitors of Marburg virus binding or cell entry; Marburg virus pseudotyped entry inhibition, cell reporter; Potency, µM (series often up to 37.8 µM), inactives show at the highest dose activity change, negative = inhibition, usual class: inhibitors; actives 1.8% (n = 300,000); AID 540276; calls by dose curve; tested in HEK293 cells; further: potency means the concentration at half of the fitted maximal effect; on the % scale 0 is the no-effect control and ±100 the full control effect
Lassa entry inh = blocks Lassa virus binding to or entry into cells. Lassa virus pseudotype entry inhibition, cell reporter. Potency, µM (series often up to 37.9 µM), without a hit: at the top dose activity change, negative = inhibition, most hits filed as inhibitors. actives 1.2% (n = 300,000). AID 540256; calls by dose curve; tested in HEK293 cells; further: potency means the concentration at half of the fitted maximal effect; on the % scale 0 is the no-effect control and ±100 the full control effect; nearly all actives have a fitted effect of over 50% in size
Shiga toxin inh = inhibitors of Shiga toxin in Vero cells. AID 2315. inhibition, % at 38.7 µM. Vero cells, Shiga toxin protein synthesis inhibition reporter. actives 9.2% (n = 290,000); in the data active means inhibition mostly above about 28%, no sharp cut-off; inactive means mostly below about 43%; further: 0% is about no effect
Numbers without * were called inactive; u = inconclusive; x = no result given; [ ] = dose if it differs, or a comment. Rows were chosen to be rich in hits. Some 19% of all compounds tested hit in one or more screens of this group. Unless noted, the call rests on the fitted dose curve; in most records, active means well fitted inhibition curve with a large enough effect; inconclusive means small, poorly fitted or top-dose-only effect, or another doubt; inactive means no such curve, though single readings can be large or run the other way.

SMILES	Pf growth 48h	CHX counter	Pf growth 96h	MARV entry inh	Lassa entry inh	Shiga toxin inh
CC(C)(C)NC(=O)C(c1ccc(F)cc1)N(Cc1cccs1)C(=O)c1ccc(CN2CCOCC2)o1 (centres undefined)	u	-5	u	2.8µM*	8%	4
CCc1ccc2[nH]c(=O)c(CN(CCCN3CCOCC3)C(=O)Nc3cccc(Cl)c3)cc2c1	5.2µM*	-6	x	18µM*	u	-8
NC(=O)c1ccc(NC(=O)CCc2nc3ccccc3s2)cc1	-13%	12*	-2%	x	x	17
NC(=O)[C@H](Cc1cc2ccccc2s1)NC(=O)[C@@H]1CC2(CC(c3cccc(NC(=O)[C@@H]4CCC(=O)N4)c3)=NO2)CN1C(=O)/C=C/Sc1ccccc1 (some centres undefined)	13µM*	-2	u	12%	3%	24
CCOCCCNC(=O)Cn1cnc2c(cnn2-c2ccc(OC)cc2)c1=O	-2%	1	7%	6%[46.1 µM]	u	9
CCC1CCCCN1Cc1ccc(OC)c(C)c1 (centres undefined)	x	-1	u	u	-25%	-8
Cc1cccc(-c2sc(Nc3ccccc3)n[n+]2-c2ccccc2)c1	u	x	-23%	x	x	x
CCOc1cc2c(C#N)c(N3CCOCC3)nc(N)c2c(N)n1	x	-1	2%	2%	0%	-4
O=C(c1ccc2c(c1)CCN2S(=O)(=O)c1ccccc1)N1CCN(c2ccc(F)cc2)CC1	1%	3	u	7%[46.1 µM]	0%[46.1 µM]	-4
CCOc1ccccc1-n1c(COc2ccccc2)nnc1SCC(N)=O	1%	-3	-4%	11%	0%	-37
CC(C)CCNc1nc(N)c([N+](=O)[O-])c(NC2CCCCC2)n1	-30%	-6	u	x	x	-7
O=C(Nc1ccc(Oc2cccnc2)cc1)C1CCN(Cc2ccccc2F)CC1	u	0	5.9µM*	-30%	-23%	-4
O=C(Nc1ccc(Oc2cccnc2)cc1)C1CCN(Cc2ccccc2)CC1	u	-1	u	u	7%	-37
CCOC(=O)c1c(C)[nH]c(C(=O)COC(=O)CSC)c1C	x	-2	-17%	u	4%	2
Cc1ccc2occ(/C=N/NC(=O)c3ccc(Cl)cc3)c(=O)c2c1	3%	-2	0%	11%	0%	-15
CCNC(=O)/C(C#N)=C/c1c(N2CCN(c3ccc(OC)cc3)CC2)nc2c(C)cccn2c1=O	u	-1	u	u	-9%[46.1 µM]	2
CCOC(=O)N1CCC(NC(=O)C(CC(C)C)NC(=O)C2CCC(C)CC2)CC1 (centres undefined)	x	9	u	-3%	3%	-2
COc1ccc(S(=O)(=O)N2CCCCCC2)cc1C(=O)Nc1cccc(C)n1	u	8	u	u	-9%	-8
COc1ccc([C@H]2CC(=O)C=C(c3cccc(Cl)c3O)C2)cc1OC	u	x	9.3µM*	x	x	x
Cc1ccc(NS(=O)(=O)c2ccc(-c3cnc(C4CC4)o3)cc2)cc1	7%	2	12µM*	x	x	8
CS(=O)(=O)Nc1ccccc1C(=O)Nc1cccc(Cl)c1	-21%	7	-1%[5.75 µM]	u	-1%	9
Cc1ccc(Nc2nc(-c3ccc(C)cc3)c(CC(=O)O)s2)cc1	17%	14*	0%	x	x	79
COc1cc(C(=O)Nc2ccc(Cl)c(C(F)(F)F)c2)cc(OC)c1OC	13µM*	5	-9%	-31%	-5%	9
O=C(NCC(=O)N(c1ccc2c(c1)OCO2)C(C(=O)NC1CCCC1)c1cccs1)c1ccco1 (centres undefined)	-29%	-2	87%	5%[46.1 µM]	-8%	20
NNC(=O)C1CC1c1ccccc1 (centres undefined)	4%	-1	9.3µM*	u	u	-31
SMILES	Pf growth 48h	CHX counter	Pf growth 96h	MARV entry inh	Lassa entry inh	Shiga toxin inh
COc1ccc(/C=C2/C(=N)N3N=C(CC(=O)N4CCCC4)SC3=NC2=O)cc1OC	16%	-4	22%	1%[46.1 µM]	19%[46.1 µM]	-6
Fc1ccccc1N1CC(c2ccccc2)C(c2cccs2)=N1 (centres undefined)	x	0	12µM*	0%	10%	-9
COc1ccc(NC(=O)CCn2nc(-c3ccccc3OC)c3c(C)cc(C)nc32)cc1	x	x	x	-3%[46.1 µM]	u	x
C=CCN(CC=C)CC(=O)Nc1cccc(Oc2cnccn2)c1	-10%	-7	-22%	-1%[46.1 µM]	9%[46.1 µM]	-4
Cc1oc(C(C)(C)C)cc1C(=O)NCc1ccc2c(c1)OCO2	-1%	5	3%	-23%[46.1 µM]	-12%[46.1 µM]	3
S=c1[nH]c2ccccc2n2cccc12	u	1	u	x	x	-13
O=C(Cc1ccc(F)cc1)NC1CCCCCC1	15%	5	0%	14%	22%	39
CC1=C(C(=O)OC(C)C)C(c2ccc(C)o2)C(C(=O)OC(C)C)=C(C)N1	10µM*	1	u	u	-17%	6
CCn1c(-c2ccco2)nc2ccccc21	65%	26*	-4%	-24%[46.1 µM]	2%	77*
CC(C)[C@H](NC(=O)C1CCN(C(=O)[C@H](Cc2ccccc2)NC(=O)OC(C)(C)C)CC1)C(=O)O	1%	-3	-14%	10%	14%	2
